Test systems include SR leukemia; RPMI-8226 leukemia; OVCAR-8 ovarian; OVCAR-5 ovarian; OVCAR-4 ovarian; SK-OV-3 ovarian; IGROV1 ovarian; OVCAR-3 ovarian; HS 578T breast; NCI/ADR-RES ovarian; T-47D breast; BT-549 breast; MDA-MB-435 melanoma; SW-620 colon; MCF7 breast; HCT-116 colon; HCC-2998 colon; KM12 colon.
What all share (assay): NCI-60 one-dose screen, 48 h (100 = growth as untreated, 0 = no growth, -100 = all killed)
Common to all, as to settings: 10 µM unless noted

Compounds without any hit were thinned out: in the full panel of roughly 83,000, 20% have a hit.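 Note: values are percent growth. 100 is the growth of untreated cells, values between 100 and 0 indicate rising inhibition; between -100 and 0 indicates cell death.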 Values without a mark were called inactive. Calls of active or inactive are those of the source. How the source made its calls: active means growth percent below 10; inactive means the rest.

This passage reports growth results from PubChem BioAssay (NCI).

On to `OB(O)c1cccc(-c2nc3ccc4[nH]ncc4c3c3c2CCCC3)c1`, for which the growth is 32.2% with SR leukemia; 53% in the experiment with RPMI-8226 leukemia; 48.7% in the experiment on OVCAR-8 ovarian; 78.3% in the experiment on OVCAR-5 ovarian; 80.2% in the experiment on OVCAR-4 ovarian; 7.93% (active) in the experiment on SK-OV-3 ovarian. For the same molecule, the growth was 47.2% with IGROV1 ovarian; 73.9% with OVCAR-3 ovarian; 0.588% (active) in the experiment on HS 578T breast; 87.6% with NCI/ADR-RES ovarian; 66.6% in the experiment on T-47D breast; 35.5% in the experiment on BT-549 breast. Moreover, the growth in the experiment with MDA-MB-435 melanoma is 45.3%; with SW-620 colon, 29.9%; in the experiment with MCF7 breast, 70.1%; with HCT-116 colon, 25%; with HCC-2998 colon it was 77.3%; with KM12 colon, 36.1%.

Regarding `CCCCC(=O)c1ccco1`, the growth is 98.2% in the experiment on SR leukemia; 85.1% in the experiment on RPMI-8226 leukemia; 98.9% with OVCAR-8 ovarian; 84.7% in the experiment with OVCAR-5 ovarian; 97.3% in the experiment on OVCAR-4 ovarian; 89.1% with SK-OV-3 ovarian. Besides, the growth was 91.1% with IGROV1 ovarian; 104% in the experiment with OVCAR-3 ovarian; 95.2% in the experiment with HS 578T breast; 93.3% in the experiment on NCI/ADR-RES ovarian; 79.4% in the experiment with T-47D breast; 102% with BT-549 breast. The growth with MDA-MB-435 melanoma was 98.8%; with SW-620 colon, 97%; with MCF7 breast, 90.9%; in the experiment on HCT-116 colon, 91.6%; in the experiment with HCC-2998 colon it was 94.3%; in the experiment with KM12 colon it was 106%.

`Cc1cccc(N2CCN(CC(O)COc3ccc(Cl)cc3)CC2)c1` (stereo unspecified): the growth in the experiment with SR leukemia is 79.7%; with RPMI-8226 leukemia, 77.6%; in the experiment with OVCAR-8 ovarian it was 98.8%; with OVCAR-5 ovarian it was 116%; in the experiment on OVCAR-4 ovarian, 115%; in the experiment with SK-OV-3 ovarian, -100% (active). Besides, the growth in the experiment with IGROV1 ovarian is 92.7%; in the experiment on OVCAR-3 ovarian, 111%; in the experiment with HS 578T breast it was 115%; in the experiment on NCI/ADR-RES ovarian, 105%; with T-47D breast, 94.4%; with BT-549 breast, 100%. Moreover, the growth in the experiment on MDA-MB-435 melanoma was 84.1%; with SW-620 colon it was 103%; with MCF7 breast, 121%; with HCT-116 colon it was 89.9%; in the experiment with KM12 colon, 97.1%.

With `CC1(C)c2[nH]c3ccccc3c2C[C@]2(C)[C@H]3CC=C4[C@@H]5C[C@@](C)(C(N)=O)CC[C@]5(C)CC[C@@]4(C)[C@]3(C)CC[C@@H]12`, the growth in the experiment with SR leukemia is 34.3%; with RPMI-8226 leukemia, 38.3%; in the experiment with OVCAR-8 ovarian, 50.8%; in the experiment on OVCAR-5 ovarian it was 102%; with OVCAR-4 ovarian it was 32.4%; in the experiment with SK-OV-3 ovarian, 70.1%. The growth in the experiment on IGROV1 ovarian is 74.4%; with OVCAR-3 ovarian, 58.3%; in the experiment with HS 578T breast, 91.5%; in the experiment on NCI/ADR-RES ovarian it was 67.5%; in the experiment on T-47D breast, 9.07% (active); in the experiment with BT-549 breast, 58.7%. Further, the growth in the experiment on MDA-MB-435 melanoma was 59.3%; in the experiment with SW-620 colon, 61.2%; in the experiment on MCF7 breast, 29.3%; with HCT-116 colon, 40.9%; in the experiment on KM12 colon, 58.2%.

Turning to `COc1cc2c(c(OC)c1OC)CCC(c1cccc(C(=O)Nc3cccc(Br)c3)c1)O2` (stereo unspecified), the growth with SR leukemia was 35.6%; with RPMI-8226 leukemia, 50%; in the experiment with OVCAR-8 ovarian, 81.1%; with OVCAR-5 ovarian it was 81.3%; with OVCAR-4 ovarian it was 55%; in the experiment on SK-OV-3 ovarian, 78%. Moreover, the growth in the experiment on IGROV1 ovarian is 81.8%; in the experiment with OVCAR-3 ovarian, 74.7%; in the experiment with HS 578T breast it was 66.7%; in the experiment on NCI/ADR-RES ovarian, 79.6%; with T-47D breast, 40.6%; with BT-549 breast it was 80.8%. The growth in the experiment on MDA-MB-435 melanoma is 69.6%; in the experiment with SW-620 colon, 79.6%; with MCF7 breast, 77.8%; in the experiment on HCT-116 colon, 55%; in the experiment on HCC-2998 colon it was 103%; in the experiment with KM12 colon, 81.2%.

`O=C1c2ccc3c4ccc5c6c(ccc(c7ccc(c2c37)C(=O)N1CCC[P+](c1ccccc1)(c1ccccc1)c1ccccc1)c64)C(=O)N(CCC[P+](c1ccccc1)(c1ccccc1)c1ccccc1)C5=O`: the growth in the experiment on SR leukemia was 35.9%; in the experiment on RPMI-8226 leukemia, 21.3%; with OVCAR-8 ovarian it was 50.4%; in the experiment with OVCAR-5 ovarian, 74.1%; with OVCAR-4 ovarian, 75.9%; in the experiment on SK-OV-3 ovarian it was 91.7%. Moreover, the growth in the experiment with IGROV1 ovarian is 29.6%; in the experiment on OVCAR-3 ovarian it was 37.4%; in the experiment on HS 578T breast, 81.2%; in the experiment on NCI/ADR-RES ovarian it was 97.2%; with T-47D breast it was 41.1%; in the experiment with BT-549 breast, 74%. Also, the growth in the experiment with MDA-MB-435 melanoma was 0.931% (active); in the experiment on SW-620 colon it was 24.5%; with MCF7 breast, 37.1%; in the experiment with HCT-116 colon, 46%; in the experiment with HCC-2998 colon it was 25.5%; with KM12 colon, 10.5%.

In the case of `CCOC(=O)C#Cc1c(C(=O)OCC)nnn1[C@@H]1O[C@H](CO)[C@H]2OC3(CCCCC3)O[C@H]21`, the growth was -8.98% (active) in the experiment with SR leukemia; 14.2% in the experiment on RPMI-8226 leukemia; 95.3% with OVCAR-8 ovarian; 105% in the experiment with OVCAR-5 ovarian; 56% in the experiment with OVCAR-4 ovarian; 98.1% in the experiment with SK-OV-3 ovarian. Besides, the growth in the experiment on IGROV1 ovarian was 96%; in the experiment on OVCAR-3 ovarian, 4.07% (active); in the experiment on HS 578T breast it was 89.7%; with NCI/ADR-RES ovarian, 100%; in the experiment with T-47D breast, 13.2%; in the experiment on BT-549 breast, 94.2%. For the same molecule, the growth with MDA-MB-435 melanoma was 79.7%; with SW-620 colon it was -70.9% (active); in the experiment with MCF7 breast, 8.45% (active); in the experiment with HCT-116 colon, 66.5%; in the experiment on HCC-2998 colon, 85.4%; in the experiment with KM12 colon, 94.5%.

In the case of `COC(=O)c1c2c(c(C)[n+]([O-])c1C)C(=O)C=C(NCc1ccc(Br)cc1)C2=O`, the growth in the experiment with SR leukemia is 1.3% (active); in the experiment on RPMI-8226 leukemia it was -28.3% (active); in the experiment on OVCAR-8 ovarian, 1.05% (active); in the experiment on OVCAR-5 ovarian, -82.8% (active); in the experiment on OVCAR-4 ovarian, -92.8% (active); with SK-OV-3 ovarian, -10.7% (active). In addition, the growth with IGROV1 ovarian is -53.4% (active); in the experiment on OVCAR-3 ovarian, -73.4% (active); with HS 578T breast, -7.62% (active); in the experiment with NCI/ADR-RES ovarian, -8.51% (active); in the experiment with T-47D breast, -42.8% (active); in the experiment on BT-549 breast it was -93.5% (active). In addition, the growth was -92.8% (active) in the experiment with MDA-MB-435 melanoma; -17.2% (active) in the experiment on SW-620 colon; -56.9% (active) in the experiment on MCF7 breast; -17.2% (active) in the experiment with HCT-116 colon; -11.3% (active) in the experiment on KM12 colon.
